We go through one sequence from article PMC7862700, “An all-to-all approach to the identification of sequence-specific readers for epigenetic DNA modifications on cytosine”.

What all share (assay): DAPPL (digital affinity profiling via proximity ligation, sequencing); 10 mM Tris-HCl pH 7.5, 50 mM NaCl, 1 mM DTT, 4% glycerol, room temperature, 30 min; GST-TFs on glutathione beads, 16-mer random dsDNA library, 0.1% formaldehyde crosslink after washing; high values mean tight binding
In assay [1] the target is T1, FEV (Homo sapiens, UniProt Q99581 1-238).
T1 sequence: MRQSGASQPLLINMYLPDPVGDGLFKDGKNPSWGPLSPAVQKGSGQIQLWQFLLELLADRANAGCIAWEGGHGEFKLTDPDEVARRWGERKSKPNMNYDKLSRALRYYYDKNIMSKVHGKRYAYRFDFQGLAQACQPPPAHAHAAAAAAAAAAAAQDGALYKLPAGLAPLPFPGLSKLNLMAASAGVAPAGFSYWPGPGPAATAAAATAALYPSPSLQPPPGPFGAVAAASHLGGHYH
Particulars: protein: recombinant; tags: N-terminal GST; dsDNA, one strand shown. An outline of the steps: (§1)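 Yeast served to express human transcription factors as GST fusions, which were then captured on glutathione beads and labelled with DNA barcodes. Pooled with a tag-only sample, they were incubated with 200 nmole of a 16-mer random double-stranded DNA library for 30 min at room temperature in Tris/NaCl/DTT/glycerol buffer, washed, crosslinked with 0.1% formaldehyde, ligated by proximity, amplified by PCR and sequenced. Dividing each hexamer's read frequency for a factor by its frequency for the tag-only sample gives the binding signal.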

For assay [2], the target named is ETV5 (Homo sapiens, UniProt P41161 1-510). Conditions: protein: recombinant; tags: N-terminal GST; dsDNA, one strand shown. In outline: as §1
In assay [3] the target is HSF1 (Homo sapiens, UniProt Q00613 1-529). Particulars: protein: recombinant; tags: N-terminal GST; chain copies: 3; dsDNA, one strand shown. An outline of the steps:
as §1

The target in assay [4] is T2, SPIC (Homo sapiens, UniProt Q8N5J4 1-248).
T2 sequence: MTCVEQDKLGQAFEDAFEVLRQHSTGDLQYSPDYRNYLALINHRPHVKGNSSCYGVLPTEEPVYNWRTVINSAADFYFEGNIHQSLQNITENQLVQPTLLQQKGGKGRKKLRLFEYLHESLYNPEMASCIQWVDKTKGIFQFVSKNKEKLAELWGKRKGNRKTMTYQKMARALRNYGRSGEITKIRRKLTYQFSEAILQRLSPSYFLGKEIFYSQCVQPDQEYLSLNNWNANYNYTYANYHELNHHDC
Conditions: protein: recombinant; tags: N-terminal GST; dsDNA, one strand shown. An outline of the steps: as §1

Assay [5] has as its target ELF4 (Homo sapiens, UniProt Q99607 1-663). Particulars: protein: recombinant; tags: N-terminal GST; dsDNA, one strand shown. An outline of the steps:
as §1

For assay [6], the target named is T3, ELK4 (Homo sapiens, UniProt P28324-2 1-405).
T3 sequence: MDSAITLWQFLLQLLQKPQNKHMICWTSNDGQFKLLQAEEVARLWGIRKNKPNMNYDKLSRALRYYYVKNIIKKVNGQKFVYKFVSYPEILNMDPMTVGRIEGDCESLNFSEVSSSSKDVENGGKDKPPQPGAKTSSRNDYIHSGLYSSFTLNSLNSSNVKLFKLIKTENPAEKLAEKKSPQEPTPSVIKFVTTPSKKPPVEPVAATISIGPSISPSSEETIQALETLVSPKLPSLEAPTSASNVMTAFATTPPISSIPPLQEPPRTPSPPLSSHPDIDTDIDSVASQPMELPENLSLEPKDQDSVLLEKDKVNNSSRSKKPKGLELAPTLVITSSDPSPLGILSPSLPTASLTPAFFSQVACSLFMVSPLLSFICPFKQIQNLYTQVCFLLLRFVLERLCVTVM
Conditions: protein: recombinant; tags: N-terminal GST; dsDNA, one strand shown. In outline: as §1

The target in assay [7] is T4, ETV2 (Homo sapiens, UniProt O00321 1-342).
T4 sequence: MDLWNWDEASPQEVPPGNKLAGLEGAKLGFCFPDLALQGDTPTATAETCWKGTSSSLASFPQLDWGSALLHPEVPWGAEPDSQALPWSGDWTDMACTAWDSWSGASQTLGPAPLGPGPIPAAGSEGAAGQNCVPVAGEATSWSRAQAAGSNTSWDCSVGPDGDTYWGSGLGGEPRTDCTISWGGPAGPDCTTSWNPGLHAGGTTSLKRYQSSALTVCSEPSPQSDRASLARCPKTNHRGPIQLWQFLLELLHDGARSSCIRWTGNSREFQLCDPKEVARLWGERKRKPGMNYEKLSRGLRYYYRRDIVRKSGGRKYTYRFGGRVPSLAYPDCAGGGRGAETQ
Conditions: protein: recombinant; tags: N-terminal GST; dsDNA, one strand shown. In outline: as §1

The target in assay [8] is T5, ELF3 (Homo sapiens, UniProt P78545 1-371).
T5 sequence: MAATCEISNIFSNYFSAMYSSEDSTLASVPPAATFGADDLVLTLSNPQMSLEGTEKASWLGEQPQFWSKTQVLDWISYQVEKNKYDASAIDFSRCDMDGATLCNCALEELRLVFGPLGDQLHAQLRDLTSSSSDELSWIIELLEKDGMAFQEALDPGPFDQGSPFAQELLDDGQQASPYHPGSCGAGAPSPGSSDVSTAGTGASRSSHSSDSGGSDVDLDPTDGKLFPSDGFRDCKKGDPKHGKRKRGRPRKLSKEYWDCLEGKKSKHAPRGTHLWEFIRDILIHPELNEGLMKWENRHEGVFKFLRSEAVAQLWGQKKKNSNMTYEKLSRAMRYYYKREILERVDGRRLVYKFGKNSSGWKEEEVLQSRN
Particulars: protein: recombinant; tags: N-terminal GST; dsDNA, one strand shown. An outline of the steps: as §1

Assay [9] deals with CRX (Homo sapiens, UniProt O43186 1-299). Particulars: protein: recombinant; tags: N-terminal GST; dsDNA, one strand shown. In outline: as §1
Assay [10] concerns the target ETV1 (Homo sapiens, UniProt P50549 1-477). Particulars: protein: recombinant; tags: N-terminal GST; dsDNA, one strand shown. In outline:
as §1

In assay [11] the target is T6, ERF (Homo sapiens, UniProt P50548 1-548).
T6 sequence: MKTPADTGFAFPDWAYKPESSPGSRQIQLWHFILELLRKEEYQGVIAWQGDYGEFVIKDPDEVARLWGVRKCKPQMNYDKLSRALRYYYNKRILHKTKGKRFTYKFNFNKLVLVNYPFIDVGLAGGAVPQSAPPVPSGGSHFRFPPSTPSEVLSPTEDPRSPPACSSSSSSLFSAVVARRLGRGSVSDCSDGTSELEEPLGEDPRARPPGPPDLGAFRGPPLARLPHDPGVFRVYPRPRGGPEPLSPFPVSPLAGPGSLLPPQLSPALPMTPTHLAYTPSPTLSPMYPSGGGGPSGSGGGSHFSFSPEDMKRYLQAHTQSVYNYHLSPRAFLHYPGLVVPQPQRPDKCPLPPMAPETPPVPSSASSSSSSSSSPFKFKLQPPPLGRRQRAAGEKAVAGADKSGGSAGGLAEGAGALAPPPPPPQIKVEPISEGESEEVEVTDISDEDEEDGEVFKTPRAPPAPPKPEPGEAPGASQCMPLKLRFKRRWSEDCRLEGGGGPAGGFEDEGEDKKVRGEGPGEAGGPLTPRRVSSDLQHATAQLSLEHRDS
Conditions: protein: recombinant; tags: N-terminal GST; dsDNA, one strand shown. An outline of the steps: as §1

Assay [12] deals with T7, ETV3L (Homo sapiens, UniProt Q6ZN32 1-361).
T7 sequence: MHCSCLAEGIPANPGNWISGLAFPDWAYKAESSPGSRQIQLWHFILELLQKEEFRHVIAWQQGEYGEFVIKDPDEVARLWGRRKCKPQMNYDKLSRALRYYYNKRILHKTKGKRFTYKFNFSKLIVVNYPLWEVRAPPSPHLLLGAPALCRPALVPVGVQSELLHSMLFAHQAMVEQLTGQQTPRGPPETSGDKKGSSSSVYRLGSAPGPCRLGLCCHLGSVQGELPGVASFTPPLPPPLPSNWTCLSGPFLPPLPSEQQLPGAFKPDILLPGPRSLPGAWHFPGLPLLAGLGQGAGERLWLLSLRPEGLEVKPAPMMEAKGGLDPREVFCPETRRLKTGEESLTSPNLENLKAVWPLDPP
Particulars: protein: recombinant; tags: N-terminal GST; dsDNA, one strand shown. In outline: as §1

Assay [13] deals with T8, ETS2 (Homo sapiens, UniProt P15036 1-469).
T8 sequence: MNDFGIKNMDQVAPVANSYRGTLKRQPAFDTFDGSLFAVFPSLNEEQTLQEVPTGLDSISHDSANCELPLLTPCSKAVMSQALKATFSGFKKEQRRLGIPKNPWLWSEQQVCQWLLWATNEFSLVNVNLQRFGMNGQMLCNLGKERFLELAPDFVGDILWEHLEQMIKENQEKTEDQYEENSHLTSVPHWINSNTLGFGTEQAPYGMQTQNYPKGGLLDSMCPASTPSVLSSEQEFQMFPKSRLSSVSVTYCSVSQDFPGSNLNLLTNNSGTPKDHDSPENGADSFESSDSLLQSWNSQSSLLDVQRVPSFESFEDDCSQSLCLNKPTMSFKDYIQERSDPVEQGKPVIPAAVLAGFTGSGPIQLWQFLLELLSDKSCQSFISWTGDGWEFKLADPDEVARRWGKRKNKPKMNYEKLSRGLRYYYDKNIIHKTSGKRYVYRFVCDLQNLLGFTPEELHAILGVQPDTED
Conditions: protein: recombinant; tags: N-terminal GST; dsDNA, one strand shown. An outline of the steps: as §1

The target of assay [14] is T9, SPDEF (Homo sapiens, UniProt O95238 1-335).
T9 sequence: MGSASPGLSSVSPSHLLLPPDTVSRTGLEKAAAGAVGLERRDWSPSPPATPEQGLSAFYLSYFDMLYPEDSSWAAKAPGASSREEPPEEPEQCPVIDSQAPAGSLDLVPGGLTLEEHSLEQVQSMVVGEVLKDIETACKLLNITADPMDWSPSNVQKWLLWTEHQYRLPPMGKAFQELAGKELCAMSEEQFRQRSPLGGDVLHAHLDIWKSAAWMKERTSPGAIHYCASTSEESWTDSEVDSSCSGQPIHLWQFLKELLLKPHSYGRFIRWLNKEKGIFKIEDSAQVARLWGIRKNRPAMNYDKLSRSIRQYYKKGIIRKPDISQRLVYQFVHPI
Conditions: protein: recombinant; tags: N-terminal GST; dsDNA, one strand shown. In outline: as §1

Assay [15] concerns the target T10, ETV7 (Homo sapiens, UniProt Q9Y603 1-341).
T10 sequence: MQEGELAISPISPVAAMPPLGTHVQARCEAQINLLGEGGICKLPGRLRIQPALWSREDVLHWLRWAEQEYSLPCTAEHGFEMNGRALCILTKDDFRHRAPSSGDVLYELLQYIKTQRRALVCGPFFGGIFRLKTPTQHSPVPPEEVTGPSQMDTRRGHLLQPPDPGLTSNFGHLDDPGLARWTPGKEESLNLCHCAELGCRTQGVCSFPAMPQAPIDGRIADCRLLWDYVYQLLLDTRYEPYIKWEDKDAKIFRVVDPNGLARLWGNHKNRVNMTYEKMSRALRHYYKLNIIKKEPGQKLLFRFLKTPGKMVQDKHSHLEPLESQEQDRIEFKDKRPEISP
Conditions: protein: recombinant; tags: N-terminal GST; dsDNA, one strand shown. In outline:
as §1

In assay [16] the target is T11, ELF5 (Homo sapiens, UniProt Q9UKW6-2 1-255).
T11 sequence: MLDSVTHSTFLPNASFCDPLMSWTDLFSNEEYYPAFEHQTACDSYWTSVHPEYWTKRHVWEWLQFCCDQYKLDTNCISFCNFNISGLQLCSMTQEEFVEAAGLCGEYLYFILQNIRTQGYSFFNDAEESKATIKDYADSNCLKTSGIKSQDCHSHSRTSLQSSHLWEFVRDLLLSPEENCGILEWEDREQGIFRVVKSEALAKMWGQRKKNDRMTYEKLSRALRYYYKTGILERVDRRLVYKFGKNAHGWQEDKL
Conditions: protein: recombinant; tags: N-terminal GST; dsDNA, one strand shown. In outline: as §1

Assay [17] deals with T12, ETV3 (Homo sapiens, UniProt P41162-2 1-143).
T12 sequence: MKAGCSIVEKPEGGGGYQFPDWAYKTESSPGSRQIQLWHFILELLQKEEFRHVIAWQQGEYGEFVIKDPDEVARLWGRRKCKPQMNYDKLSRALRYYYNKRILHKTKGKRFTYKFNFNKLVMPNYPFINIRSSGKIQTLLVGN
Particulars: protein: recombinant; tags: N-terminal GST; dsDNA, one strand shown. In outline: as §1

The target in assay [18] is ETV6 (Homo sapiens, UniProt P41212 1-452). Particulars: protein: recombinant; tags: N-terminal GST; dsDNA, one strand shown. In outline: as §1
ETV6, sequence (P41212 whole entry): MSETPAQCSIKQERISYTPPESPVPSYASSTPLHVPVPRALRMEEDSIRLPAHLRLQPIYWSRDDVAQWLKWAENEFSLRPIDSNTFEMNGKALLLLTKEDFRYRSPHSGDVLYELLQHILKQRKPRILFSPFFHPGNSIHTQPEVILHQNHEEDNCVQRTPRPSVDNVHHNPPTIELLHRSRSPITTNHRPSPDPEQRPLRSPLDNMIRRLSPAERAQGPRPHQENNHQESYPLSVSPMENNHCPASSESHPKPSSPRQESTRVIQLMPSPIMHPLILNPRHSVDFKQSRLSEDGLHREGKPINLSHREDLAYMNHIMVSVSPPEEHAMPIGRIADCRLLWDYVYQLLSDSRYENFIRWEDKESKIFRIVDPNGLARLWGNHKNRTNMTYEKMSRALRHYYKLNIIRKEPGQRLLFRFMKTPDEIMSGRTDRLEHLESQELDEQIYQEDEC

ETV5, sequence (P41161 whole entry): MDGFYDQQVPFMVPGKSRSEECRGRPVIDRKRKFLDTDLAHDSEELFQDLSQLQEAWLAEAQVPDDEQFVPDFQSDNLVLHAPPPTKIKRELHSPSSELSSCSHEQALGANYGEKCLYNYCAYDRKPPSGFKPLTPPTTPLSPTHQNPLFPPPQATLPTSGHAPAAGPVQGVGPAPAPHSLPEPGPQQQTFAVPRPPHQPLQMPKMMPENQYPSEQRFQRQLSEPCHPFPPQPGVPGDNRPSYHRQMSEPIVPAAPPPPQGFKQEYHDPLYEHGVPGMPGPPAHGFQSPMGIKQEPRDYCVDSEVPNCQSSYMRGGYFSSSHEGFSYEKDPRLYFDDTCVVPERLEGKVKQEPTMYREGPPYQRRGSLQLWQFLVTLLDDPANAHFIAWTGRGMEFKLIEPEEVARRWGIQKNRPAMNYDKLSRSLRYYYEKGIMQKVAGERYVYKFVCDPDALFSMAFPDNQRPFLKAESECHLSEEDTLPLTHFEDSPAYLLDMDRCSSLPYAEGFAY
CRX, sequence (O43186 whole entry): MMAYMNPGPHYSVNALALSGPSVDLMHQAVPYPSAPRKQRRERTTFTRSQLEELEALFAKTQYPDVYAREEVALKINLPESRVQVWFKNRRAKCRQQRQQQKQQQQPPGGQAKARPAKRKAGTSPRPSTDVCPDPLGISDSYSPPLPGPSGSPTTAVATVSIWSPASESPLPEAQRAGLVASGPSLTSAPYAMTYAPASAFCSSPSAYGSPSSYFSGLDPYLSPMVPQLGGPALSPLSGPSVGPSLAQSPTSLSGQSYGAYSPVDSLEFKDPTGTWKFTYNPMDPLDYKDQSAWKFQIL
ELF4, sequence (Q99607 whole entry): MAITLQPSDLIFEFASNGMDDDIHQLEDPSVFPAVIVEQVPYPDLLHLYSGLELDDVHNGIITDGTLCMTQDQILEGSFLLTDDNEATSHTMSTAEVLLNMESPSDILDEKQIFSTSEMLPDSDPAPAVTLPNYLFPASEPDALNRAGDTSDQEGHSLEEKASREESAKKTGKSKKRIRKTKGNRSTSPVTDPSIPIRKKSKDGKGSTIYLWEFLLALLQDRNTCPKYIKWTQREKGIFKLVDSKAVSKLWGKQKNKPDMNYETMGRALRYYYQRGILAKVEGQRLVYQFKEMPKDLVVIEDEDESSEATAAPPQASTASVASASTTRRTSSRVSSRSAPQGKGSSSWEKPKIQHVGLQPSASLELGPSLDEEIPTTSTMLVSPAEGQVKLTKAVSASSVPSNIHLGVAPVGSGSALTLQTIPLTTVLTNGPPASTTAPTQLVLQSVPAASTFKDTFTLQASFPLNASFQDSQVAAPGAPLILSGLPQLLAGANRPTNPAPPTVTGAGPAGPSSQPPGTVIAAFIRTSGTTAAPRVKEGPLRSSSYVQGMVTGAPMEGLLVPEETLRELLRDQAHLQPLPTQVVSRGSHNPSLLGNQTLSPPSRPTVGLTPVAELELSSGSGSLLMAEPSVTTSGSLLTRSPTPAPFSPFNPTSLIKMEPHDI
HSF1, sequence (Q00613 whole entry): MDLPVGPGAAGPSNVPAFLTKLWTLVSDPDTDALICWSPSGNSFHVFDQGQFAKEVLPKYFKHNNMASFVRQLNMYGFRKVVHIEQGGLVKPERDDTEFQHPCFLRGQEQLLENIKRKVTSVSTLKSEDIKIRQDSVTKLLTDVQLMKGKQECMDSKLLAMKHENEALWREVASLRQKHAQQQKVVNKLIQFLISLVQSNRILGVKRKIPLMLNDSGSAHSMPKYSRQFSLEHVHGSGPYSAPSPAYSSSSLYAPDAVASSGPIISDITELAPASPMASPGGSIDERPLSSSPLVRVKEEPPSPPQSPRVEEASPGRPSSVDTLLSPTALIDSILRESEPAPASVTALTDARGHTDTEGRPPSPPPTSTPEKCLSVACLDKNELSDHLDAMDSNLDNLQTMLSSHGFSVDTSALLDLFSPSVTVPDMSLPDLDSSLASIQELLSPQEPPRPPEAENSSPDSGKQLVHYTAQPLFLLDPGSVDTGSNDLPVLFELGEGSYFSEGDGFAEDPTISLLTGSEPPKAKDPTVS
ETV1, sequence (P50549 whole entry): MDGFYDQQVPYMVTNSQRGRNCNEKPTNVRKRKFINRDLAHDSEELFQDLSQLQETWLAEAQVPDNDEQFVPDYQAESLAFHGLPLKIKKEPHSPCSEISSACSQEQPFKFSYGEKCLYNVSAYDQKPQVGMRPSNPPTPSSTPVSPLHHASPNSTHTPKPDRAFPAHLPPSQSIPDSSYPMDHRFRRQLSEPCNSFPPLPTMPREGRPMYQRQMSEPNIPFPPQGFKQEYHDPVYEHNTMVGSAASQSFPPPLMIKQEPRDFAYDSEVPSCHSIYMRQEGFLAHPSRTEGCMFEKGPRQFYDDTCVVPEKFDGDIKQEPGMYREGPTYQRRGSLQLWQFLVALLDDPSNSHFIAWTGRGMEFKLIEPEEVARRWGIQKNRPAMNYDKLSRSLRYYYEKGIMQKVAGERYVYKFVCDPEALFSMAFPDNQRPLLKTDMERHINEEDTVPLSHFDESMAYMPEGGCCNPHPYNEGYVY

Consider TTCGGT, for which the binding signal in [1] was 1.16 fold enrichment (6-mer frequency, TF over GST control); in [2] it was 1.23 fold enrichment (6-mer frequency, TF over GST control); in assay [3], 1.22 fold enrichment (6-mer frequency, TF over GST control); in assay [4], 1.34 fold enrichment (6-mer frequency, TF over GST control); in assay [5], 1.17 fold enrichment (6-mer frequency, TF over GST control); in assay [6], 1.21 fold enrichment (6-mer frequency, TF over GST control). Moreover, the binding signal in [7] is 1.13 fold enrichment (6-mer frequency, TF over GST control); in assay [8], 1.04 fold enrichment (6-mer frequency, TF over GST control); in assay [9], 1 fold enrichment (6-mer frequency, TF over GST control); in assay [10], 1.23 fold enrichment (6-mer frequency, TF over GST control); in [11], 1.18 fold enrichment (6-mer frequency, TF over GST control); in assay [12], 1.11 fold enrichment (6-mer frequency, TF over GST control). Besides, the binding signal in assay [13] was 1.16 fold enrichment (6-mer frequency, TF over GST control); in [14], 1.13 fold enrichment (6-mer frequency, TF over GST control); in assay [15], 1.15 fold enrichment (6-mer frequency, TF over GST control); in assay [16] it was 1.06 fold enrichment (6-mer frequency, TF over GST control); in [17] it was 1.07 fold enrichment (6-mer frequency, TF over GST control); in [18], 1.22 fold enrichment (6-mer frequency, TF over GST control).
